According to PubChem BioAssay:
The source made the active and inactive calls.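 The calls were made as follows: active = growth inhibition above 50% at the single 2 µM test dose, taken to imply half-maximal potency below 2 µM; inactive = the rest.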

Test: antimalarial activity against Dd2 strain (AID 2302);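 also: 0% = DMSO untreated growth and 100% = chloroquine plus artemisinin killed control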
Conditions: P. falciparum Dd2 in RBCs, LDH growth readout, 72 h; at 2 µM; active compounds read high
For `CN1CCN(CCCN(Cc2ccc(-c3cccc(CNCc4ccc5c(c4)OCO5)c3)cc2)C(=O)NC2CCCCC2)CC1`, the growth inhibition was 92% (active). In the case of `Cc1[nH]c(C)c(-c2ccc(CCc3ccc(F)cc3F)cc2)c(=O)c1Cl`, the growth inhibition is reported as 97% (active). In the case of `Cc1cc(OCCCN2CCC(NS(=O)(=O)c3cccc(Br)c3)CC2)c2ccccc2n1`, the growth inhibition is reported as 28% (inactive). For `CC(C)NCc1ccc(-c2cccc(NC(=O)c3cccc(C#N)c3)c2)cc1`, the growth inhibition was 78% (active). With `CC(C)C[C@H](NC(=O)c1cc2ccccc2s1)C(=O)N[C@H]1CCN(Cc2ccc(OCCN3CCNCC3)c3ccccc23)C1` the growth inhibition was 96% (active). In the case of `COc1ccc(OCCCCON2C(N)=NC(N)=NC2(C)C)cc1`, the growth inhibition is reported as 95% (active). With `Cc1ccc(C(=O)Nc2ccc(Cl)c(N3CCN(CCc4ccccc4)CC3)c2)cc1` the growth inhibition was 14% (inactive). In the case of `Cc1ccc(C(C(=O)Nc2ccc(N3CCNCC3)c(Cl)c2)c2ccccc2)cc1` (stereo not given), the growth inhibition is reported as 93% (active). With `COc1cc(CNCCCCCCNCc2cc(OC)cc3ccccc23)c2ccccc2c1` the growth inhibition was 94% (active). With `COc1cc(C(=O)N2CC[C@@H](CCN3CCC4(CC3)CN(S(C)(=O)=O)c3ccccc34)C[C@H]2Cc2ccc(Cl)c(Cl)c2)cc(OC)c1OC` the growth inhibition was 99% (active). In the case of `Cc1ccc2c(NN=CC=Cc3ccccc3)cc(C)nc2c1`, the growth inhibition is reported as 13% (inactive). For `OCCN1CCN(Cc2ccc(-c3ccc(-c4nc5ccc(C(F)(F)F)cc5[nH]4)s3)cc2)CC1`, the growth inhibition was 99% (active). In the case of `NC1=NC2(CCCCC2)N(OCCCOc2cccc3ccccc23)C(N)=N1`, the growth inhibition is reported as 96% (active). For `Cc1cccc2[nH]c(-c3cccc(-c4ccc(NC(=O)Cc5ccon5)cc4)c3)nc12`, the growth inhibition was 38% (inactive). With `COc1ccc2nccc([C@@H](O)CN3CCC(NC(=O)c4cc5ccccc5[nH]4)CC3)c2c1` the growth inhibition was 55% (active). In the case of `O=C(NCCc1ccc(Cl)c(Cl)c1)C1CCCN(C(=O)c2ccc(O)c(-c3ccc(Cl)c(Cl)c3)c2)C1` (stereo not given), the growth inhibition is reported as 65% (active). With `CCCc1cc(Cc2cnc(N)nc2N)cc(CCC)c1OCCCCCC(=O)OCC` the growth inhibition was -3% (inactive). In the case of `CCCCc1ccc(-c2ccc(-c3c(C)[nH]c(C)c(Br)c3=O)cn2)cc1`, the growth inhibition is reported as 96% (active). For `Cc1cc(NN=Cc2ccccn2)c2cc(C(F)(F)F)ccc2n1`, the growth inhibition was 100% (active). In the case of `O=C(Nc1ccsc1)Nc1cccc(-c2cccc(-c3nc4ccc(C(F)(F)F)cc4[nH]3)c2)c1`, the growth inhibition is reported as 101% (active). In the case of `COc1cc(NC(=O)C(c2ccc(Cl)cc2)C(C)C)cc(OC)c1` (stereo not given), the growth inhibition is reported as 98% (active). With `CC(C)(C)C1CC(=O)C[C@@H]2C(=O)N(c3ccc(Br)cc3)C(=O)[C@H]12` (stereo not given in full) the growth inhibition was 7% (inactive). In the case of `COc1ccc(O)c(C(=O)c2cc(C(=O)NC3CCCCC3)c(=O)n(C3CCCCC3)c2)c1`, the growth inhibition is reported as 62% (active). In the case of `COc1ccccc1NC(=O)Nc1ccc(-c2ccc(-c3nc4c(C)cccc4[nH]3)s2)cc1`, the growth inhibition is reported as 99% (active). With `COc1cc2c(C3CCN(CC4CCC(NC(=O)/C=C/c5ccc(Cl)c(Cl)c5)CC4)CC3)c[nH]c2cn1` (stereo not given) the growth inhibition was 100% (active). In the case of `COCC(C)n1c(SCC(=O)Nc2cc(C(F)(F)F)ccc2Cl)nc2ccccc2c1=O` (stereo not given), the growth inhibition is reported as 96% (active). For `COc1ccc(-n2cc(CNCCCn3ccnc3)c(-c3cccc(F)c3)n2)cc1`, the growth inhibition was 17% (inactive). With `COc1cc(Cc2cnc(N)nc2N)cc(OCCCCC2SC(=O)NC2=O)c1OC` (stereo not given) the growth inhibition was 0% (inactive). In the case of `COc1ccc2nccc([C@@H](O)CN3CCC(NCc4nc5cc(F)ccc5o4)CC3)c2c1`, the growth inhibition is reported as 12% (inactive). For `N=C(N)c1cc(Br)cc(NC(=O)Nc2cc(Br)cc(C(=N)N)c2)c1`, the growth inhibition was 76% (active). In the case of `CS(=O)(=O)c1ccc(CNCc2ccc(-c3cccc(-c4nc5ccc(F)cc5[nH]4)c3)cc2)cc1`, the growth inhibition is reported as 74% (active). With `CC(C)(C)c1ccc(NC(=O)c2cccc(CN3CCN(Cc4cccc(O)c4)CC3)c2)cc1` the growth inhibition was 3% (inactive). In the case of `COc1cc(C(=O)NC2CCN(Cc3ccccc3)CC2)ccc1-c1cc2cc(Cl)c(Cl)cc2[nH]1`, the growth inhibition is reported as 101% (active). For `COc1cc(NC(=O)c2sc(-c3ccc(Cl)cc3)cc2NC(=O)CN2CCCC2)ccc1OCCN1CCCC1`, the growth inhibition was 79% (active). In the case of `O=[N+]([O-])c1ccc(Nc2nc(NN=Cc3ccc(-c4ccc([N+](=O)[O-])cc4)o3)nc(Nc3ccccc3)n2)cc1`, the growth inhibition is reported as 74% (active). In the case of `CN1CCN(CCCN(Cc2ccc(-c3cccc(CNC4CCCC4)c3)cc2)C(=O)/C=C/c2ccccc2)CC1`, the growth inhibition is reported as 87% (active). In the case of `CC(C)(C)c1ccc(CN2CCCCC(NC(=O)c3cc(-c4cccc(Cl)c4)cs3)C2)cc1` (stereo not given), the growth inhibition is reported as 60% (active). With `O=C(NCc1cccc(F)c1)Nc1cccc(-c2ccc(-c3nc4ccc(F)cc4[nH]3)cc2)c1` the growth inhibition was 0% (inactive). For `CCCCCC(=O)N1CCOC(CCN2CCc3c(c4ccccc4n3C)C2)(c2ccc(Cl)c(Cl)c2)C1` (stereo not given), the growth inhibition was 80% (active). With `CC(=O)Oc1c(C2CCN(CCCCNC(=O)c3ccc(NC(=O)c4ccc(Cl)cc4)cc3)CC2)ccc2ccccc12` the growth inhibition was 92% (active).
